Compound activity as filed in PubChem.
In the library only some 19% were active in any assay of this set; here they are far more common.
VP16 counter: Gal4-VP16 reporter inhibition counter-screen; Drosophila S2 Gal4-VP16 UAS-luciferase, luminescence, 20 h; Potency, µM (highest dose often 53.6 µM), without a hit: at the top dose activity, negative = inhibition, usual class: inhibitors; actives 3.5% (n = 310,000);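 also: Gal4-VP16 expression switched on by copper sulfate through the metallothionein promoter; nearly all actives have a fitted effect of over 50% in size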
TDP1 cell noCPT: qHTS for Inhibitors of human tyrosyl-DNA phosphodiesterase 1 (TDP1): qHTS in cells in absence of CPT; Potency, µM (titrated, usually from 46.2 µM), without a hit: top-dose activity change, negative = growth inhibition, hits mostly inhibitors; DT40 Tdp1-/- hTDP1 cells, no CPT, ATP luminescence, 48 h; actives 15% (n = 420,000); also: nearly all actives have a fitted effect of over 55% in size
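Chicken DT40 Tdp1-/- cells complemented with human TDP1, screened without camptothecin (DMSO vehicle only), 400 cells/well. Compounds pin-transferred, cells incubated at 37 °C for at least 48 hr. Growth read as ATP-dependent luminescence (CellTiter-Glo, 30 min at RT).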
TDP1 inh: inhibitors of human tyrosyl-DNA phosphodiesterase TDP1. actives 0.28% (n = 350,000). recombinant TDP1, AlphaScreen DNA substrate cleavage. Potency, µM (highest dose often 130 µM), without a hit: at the top dose activity change, negative = inhibition, usual class: inhibitors. Q9NUW8; also: nearly all actives have a fitted effect of over 40% in size
Target sequence (Q9NUW8 whole entry, looked up): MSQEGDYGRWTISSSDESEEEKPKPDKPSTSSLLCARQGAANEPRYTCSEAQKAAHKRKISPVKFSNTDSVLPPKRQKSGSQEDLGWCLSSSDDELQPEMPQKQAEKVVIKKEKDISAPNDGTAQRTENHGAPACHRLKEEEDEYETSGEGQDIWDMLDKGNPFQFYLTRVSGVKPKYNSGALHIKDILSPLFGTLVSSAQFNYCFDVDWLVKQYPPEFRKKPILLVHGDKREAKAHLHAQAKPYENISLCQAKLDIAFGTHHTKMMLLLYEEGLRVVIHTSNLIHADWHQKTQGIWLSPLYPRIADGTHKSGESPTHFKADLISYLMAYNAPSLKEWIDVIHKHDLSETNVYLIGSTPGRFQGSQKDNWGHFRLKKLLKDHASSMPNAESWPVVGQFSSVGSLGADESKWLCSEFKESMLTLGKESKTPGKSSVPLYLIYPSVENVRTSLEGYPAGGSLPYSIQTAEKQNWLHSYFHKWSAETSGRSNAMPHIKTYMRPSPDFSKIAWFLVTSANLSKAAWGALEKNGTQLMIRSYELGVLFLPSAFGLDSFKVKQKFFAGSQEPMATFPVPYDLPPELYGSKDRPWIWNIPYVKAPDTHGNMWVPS
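Compounds were preincubated with Tdp1 (1 nM final) for 15 min at room temperature before substrate (15 nM final) started a 5 min reaction; beads (10 ug/ml final) were then added for 10 min before AlphaScreen detection.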
DT40 TDP1 CPT: growth inhibition of DT40 Tdp1-/-;hTDP1 cells with camptothecin (screen for TDP1 inhibitors) | actives 12% (n = 420,000) | chicken DT40 Tdp1-/-;hTDP1 cells + 20 nM CPT, ATP luminescence, 48 h | Potency, µM (highest dose often 46.2 µM), for inactives: at the top dose activity change, negative = growth inhibition, actives largely listed as inhibitors; also: nearly all actives have a fitted effect of over 55% in size
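Chicken DT40 Tdp1-/- cells stably complemented with human TDP1 were seeded at 400 cells/well in medium containing 20 nM camptothecin, exposed to pin-transferred compounds, and grown at 37 °C for at least 48 hr. Viability was read as ATP luminescence.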
RORg inh: inhibitors of mouse ROR gamma transcriptional activity; P51450; Drosophila S2 Gal4-RORgamma UAS-luciferase reporter, 20 h; Potency, µM (doses to about 53.6 µM), for the others: at the top dose activity change, negative = inhibition, usual class: inhibitors; actives 5.4% (n = 310,000); AID 2551; also: nearly all actives have a fitted effect of over 60% in size
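Using a luciferase readout, inhibitors were identified by reduced reporter activity in Drosophila cells coexpressing a copper-inducible Gal4–ROR gamma fusion and UAS-driven Photinus luciferase, incubated 20 hr after 700 uM copper sulfate.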
Starred values were filed as active, the others as inactive; [ ] = another dose, or the depositor's remark. Calls follow the shape of the dose curve; as a rule, active = well fitted curve in the direction sought with a large enough effect; inconclusive = small, poorly fitted or top-dose-only effect, or another doubt; inactive = no such curve, though single readings can be large; an effect the other way counts as inactive or inconclusive. % is scaled to controls: 0 for no effect and ±100 for the full control effect; potency is read from the fitted curve at half-maximal effect.

Results for CC(=O)Nc1ccc(NC(=O)c2csnn2)cc1 ?
TDP1 cell noCPT: -6%; TDP1 inh: -5%; DT40 TDP1 CPT: 3%

How did Cc1noc(/C=C/c2cccs2)c1S(=O)(=O)N1CCC(C(=O)Nc2ccc(F)c(Cl)c2)CC1 do in these assays?
TDP1 cell noCPT: 15µM*; TDP1 inh: -2%; DT40 TDP1 CPT: 13µM*

How did COCCn1c(SCc2nc(N)nc(Nc3ccccc3C)n2)nc2ccccc2c1=O do in these assays?
VP16 counter: -6%; TDP1 cell noCPT: inconclusive; TDP1 inh: 2%; DT40 TDP1 CPT: inconclusive; RORg inh: 32%

What do the screens show for `O=C1c2ccccc2C(Cc2ccncc2)(Cc2ccncc2)c2ccccc21`?
VP16 counter: 3%; TDP1 cell noCPT: inconclusive; TDP1 inh: 8%; DT40 TDP1 CPT: -35%; RORg inh: 9%

What do the screens show for `CCc1nc2c(OCc3ccc(Cl)cc3)cccn2c1N(C)C(=O)c1ccncc1`?
TDP1 cell noCPT: 21µM*; DT40 TDP1 CPT: 21µM*

What do the screens show for `CCn1c(SCC(=O)Nc2oc(-c3ccccc3)c(-c3ccccc3)c2C#N)nnc1-c1ccco1`?
VP16 counter: -19%; TDP1 cell noCPT: -29%; TDP1 inh: 11%; DT40 TDP1 CPT: inconclusive; RORg inh: 25%

Results for NCCNC(=O)c1c(O)c2cccc3c2n(c1=O)CCC3 ?
VP16 counter: 3%; TDP1 cell noCPT: inconclusive; DT40 TDP1 CPT: -2%; RORg inh: inconclusive

What do the screens show for `CCOc1ncccc1C(=O)Nc1ccc2c(c1)OCO2`?
VP16 counter: -1%; TDP1 cell noCPT: -16%; TDP1 inh: 5%; DT40 TDP1 CPT: 1%; RORg inh: 24%

What do the screens show for `CCNCc1nc2cc(Cl)ccc2c(=O)[nH]1`?
VP16 counter: 16µM*; TDP1 cell noCPT: inconclusive; TDP1 inh: 3%; DT40 TDP1 CPT: -25%; RORg inh: 6.3µM*

What do the screens show for `O=C(CCCN1C(=O)/C(=C/c2ccccc2)SC1=S)Nc1ccccc1O`?
VP16 counter: inconclusive; TDP1 cell noCPT: inconclusive; TDP1 inh: 4%; DT40 TDP1 CPT: inconclusive; RORg inh: 4.5µM*

What do the screens show for `COc1ccc(S(=O)(=O)Nc2ccc3c(c2)n(C)c(=O)n3C)cc1OC`?
VP16 counter: -3%; TDP1 cell noCPT: inconclusive; TDP1 inh: 8%[0.0935 µM]; DT40 TDP1 CPT: 0%; RORg inh: -30%

How did CCOC(=O)C1CCN(C(=O)Cn2ncc3c4ccccc4n(Cc4ccccc4F)c3c2=O)CC1 do in these assays?
TDP1 cell noCPT: 4.6µM*; TDP1 inh: 3%; DT40 TDP1 CPT: 3.3µM*

Results for CC(C)(C)NC(=O)C(c1ccc(-c2ccccc2)cc1)N(C[C@H]1CC[C@@H]([C@@H]2CC[C@H](CO)O2)O1)C(=O)c1cccc(Cl)c1 (stereo not given in full) ?
TDP1 cell noCPT: inconclusive; TDP1 inh: 0%[56.1 µM]; DT40 TDP1 CPT: inconclusive

What do the screens show for `CC(C)CC(N)c1csc(Nc2ncccn2)n1` (stereo not given)?
TDP1 cell noCPT: 6.5µM*; DT40 TDP1 CPT: 9.2µM*

Results for O=C(NCCc1ccccc1)c1ccc2c(c1)N(Cc1ccc(F)cc1Cl)C(=O)CS2 ?
TDP1 cell noCPT: -25%; TDP1 inh: 0%; DT40 TDP1 CPT: -27%

Results for COC(=O)C1CCCCN1Cc1nc(N2CCCCC2)c2cc(OC)c(OC)cc2n1 (stereo not given) ?
TDP1 cell noCPT: -24%; DT40 TDP1 CPT: 20%[9.04 µM]

Results for CCOc1cc(C=NN=C2c3ccccc3-c3ccccc32)ccc1O ?
TDP1 cell noCPT: 18µM*; DT40 TDP1 CPT: inconclusive

How did COc1ccc(-c2csc(N(CC3CCCO3)C(=O)c3ccc(C)cc3)n2)cc1 (stereo not given) do in these assays?
VP16 counter: -29%; TDP1 cell noCPT: 23µM*; TDP1 inh: -2%; DT40 TDP1 CPT: 26µM*; RORg inh: inconclusive
